# Experimental data: PubChem BioAssay (NCI)
# This is part of a sample that, as a whole, favours compounds with a hit. Of some 83,000 tested, about 20% had one in any assay.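 In brief: 96-well plates, 48 h treatment, single concentration, percent growth endpoint.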 A number with no mark means an inactive call. The source made the active and inactive calls. How the source made its calls: active means growth percent below 10; inactive means the rest.
# What was measured:
# Assay in all cases: NCI-60 one-dose screen, 48 h (100 = growth as untreated, 0 = no growth, -100 = all killed)
# Settings in all cases: 10 µM unless noted
# NCI-H23 lung = system: NCI-H23 lung
# NCI-H226 lung = system: NCI-H226 lung
# NCI-H322M lung = system: NCI-H322M lung
# HOP-62 NSCLC = system: HOP-62 NSCLC
# NCI-H460 lung = system: NCI-H460 lung
# HOP-92 NSCLC = system: HOP-92 NSCLC
# NCI-H522 lung = system: NCI-H522 lung
# A549/ATCC NSCLC = system: A549/ATCC NSCLC
# 786-0 renal = system: 786-0 renal
# COLO 205 colon = system: COLO 205 colon
# DU-145 prostate = system: DU-145 prostate
# K-562 leukemia = system: K-562 leukemia
# MALME-3M melanoma = system: MALME-3M melanoma
# MDA-MB-231 breast = system: MDA-MB-231 breast
# RXF 393 renal = system: RXF 393 renal
# SF-268 CNS = system: SF-268 CNS
# SF-295 CNS = system: SF-295 CNS
# SF-539 CNS = system: SF-539 CNS
# UACC-257 melanoma = system: UACC-257 melanoma
# M14 melanoma = system: M14 melanoma
SMILES,growth (NCI-H23 lung),growth (NCI-H226 lung),growth (NCI-H322M lung),growth (HOP-62 NSCLC),growth (NCI-H460 lung),growth (HOP-92 NSCLC),growth (NCI-H522 lung),growth (A549/ATCC NSCLC),growth (786-0 renal),growth (COLO 205 colon),growth (DU-145 prostate),growth (K-562 leukemia),growth (MALME-3M melanoma),growth (MDA-MB-231 breast),growth (RXF 393 renal),growth (SF-268 CNS),growth (SF-295 CNS),growth (SF-539 CNS),growth (UACC-257 melanoma),growth (M14 melanoma)
Cc1nc2sc(C(=O)Nc3cccc(Cl)c3)c(N)c2cc1C(O)c1ccccc1 (stereo not given),32%,54.1%,60.2%,45.3%,6.05% (active),77.2%,3.93% (active),21.1%,36.8%,20.8%,19.7%,6.94% (active),49.7%,22.3%,27.7%,42.3%,28.8%,-3.45% (active),35%,15%
COc1cc2cc(NCc3ccc(OC(F)F)cc3)nc(C)c2cc1OC,45.1%,75.5%,53.4%,58.7%,57.2%,63%,45.3%,72.1%,61.8%,65.7%,75.8%,34%,72.4%,62.6%,67.1%,73.2%,35%,69.1%,87.5%,63.9%
C=CCOC(=O)C1=C(C)NC(=O)NC1c1c(Cl)n(C)c2ccccc12 (stereo not given),88.3%,97.8%,96.9%,92.9%,106%,55.3%,93.3%,103%,91.3%,111%,107%,106%,105%,96%,100%,95.4%,99.4%,93.5%,99.4%,95.3%
CCOC(=O)C1CCN(c2ccc(N3C[C@@H](CNCc4ccc(C(=N)N)cc4)OC3=O)cc2)CC1,97.9%,97.2%,103%,97.5%,103%,90.8%,92.6%,104%,100%,103%,98.6%,99.3%,83.1%,99.8%,99.7%,100%,101%,94.4%,102%,94.7%
O=C(Cn1cc(CN2C(=O)c3ccccc3S2(=O)=O)nn1)Nc1cccc(Cl)c1,97.1%,117%,99%,125%,111%,105%,93.9%,111%,115%,114%,109%,103%,99.6%,115%,106%,99.4%,115%,110%,113%,100%
OC(c1ccccc1)(c1ccccc1)c1ccccc1-c1ccccc1,83.9%,91.9%,101%,90.4%,93.1%,67.1%,75.9%,81.8%,95.9%,81%,96.2%,96.5%,120%,84.4%,103%,90.6%,109%,112%,101%,99.4%
O=C1c2cccnc2C(=O)c2c1c(C(=O)OCCCN1CCCCC1)c1ccccn21,-48.5% (active),-18.4% (active),-18.1% (active),-31.9% (active),-63.3% (active),-8.21% (active),-80% (active),-63.8% (active),-62.6% (active),-79% (active),-86.8% (active),-28.5% (active),-78.2% (active),-8.94% (active),-64.2% (active),-15.3% (active),-13.9% (active),-9.46% (active),-38.4% (active),-83.5% (active)
Fc1ccc2c(c1)c(-c1nc(-c3c[nH]c4ncccc34)cs1)cn2CCCN1CCOCC1,76%,59.3%,80.9%,49.9%,37.8%,23.5%,41.3%,42.6%,57.3%,18.1%,79.8%,1.71% (active),59.2%,36%,39.5%,50.8%,27.5%,67.3%,83%,34.7%
COc1ccc(/C=C/C(=O)c2cc3c(N)c(C(=O)Nc4ccccc4C)sc3nc2C)cc1,36.1%,53.3%,35.7%,32.6%,1.23% (active),79.2%,-28.4% (active),20.1%,21.3%,-30.3% (active),13%,15.3%,51.7%,15.5%,-23.1% (active),32.3%,14.2%,-38.2% (active),64.8%,3.29% (active)
COc1cc(-c2cc(-c3ccc(Nc4ncnc5cc(Cl)ccc45)cc3)nc(N3CCN(C)CC3)n2)cc(OC)c1OC,108%,50.5%,104%,94.4%,100%,77.7%,85.8%,89.2%,45.2%,90.6%,98.9%,56%,71%,51.7%,-1.57% (active),76.9%,111%,32.9%,117%,80.8%
COc1ccc2c(c1)c(-c1nonc1-c1cn(C)c3ccc(OC)cc13)cn2C,59.2%,75.1%,71.1%,32.4%,12.6%,55.6%,18.5%,39.2%,54.5%,32.9%,70.9%,13%,41.7%,49.5%,70.9%,54.2%,30.4%,33.9%,62.4%,16.6%
CCn1cc(CNc2ccc(C(=O)Nc3cc4cc(OC)c(OC)cc4c(C)n3)cc2)c(C)n1,9.61% (active),20.5%,85.1%,12.8%,58.1%,78.6%,-10.1% (active),29.5%,70.9%,28.9%,56.3%,15.6%,25.2%,74.7%,90.9%,48.6%,30.4%,75.5%,48.1%,22.1%
COc1ccc(NC(=O)c2cccc(C3CCc4c(cc(OC)c(OC)c4OC)O3)c2)cc1 (stereo not given),52.1%,47.5%,53.9%,30.7%,18.2%,-2.49% (active),21.8%,32.1%,26.1%,41.3%,63.2%,6.79% (active),41.7%,31%,53%,50.2%,23.9%,18.9%,46.5%,28.2%
COCCCOc1cc(C[C@@H](C[C@H](N)[C@@H](O)C[C@H](C(=O)NCC(C)(C)C(N)=O)C(C)C)C(C)C)ccc1OC,99.4%,102%,114%,114%,112%,84.5%,101%,103%,103%,112%,124%,103%,109%,102%,104%,117%,93%,103%,104%,109%
CCCCc1oc2ccccc2c1C(=O)c1ccc(O)cc1,-5.52% (active),92.8%,85.1%,79.3%,84.4%,68.2%,66.7%,76.6%,79.5%,118%,101%,37.8%,85.4%,79.1%,72.7%,94.2%,175%,82.5%,76.8%,92.2%
CCCCCCCCn1ccc2cc(NC(=O)Cn3cc(CN4CCN(CC)CC4)nn3)ccc21,105%,98.3%,78.3%,89.8%,13.8%,54.7%,86.9%,64%,57.9%,-70.2% (active),90.6%,3.41% (active),-11.1% (active),45.8%,67.7%,76.7%,13.7%,82.7%,79.4%,-64.3% (active)
